Results as given in PubChem BioAssay (EPA / NIEHS).
Inconclusive results are not listed. Calls of active or inactive are those of the source. How the source made its calls, unless noted: active means hit-call score of the fitted dose curve at least 0.9, where 1 is the maximum; inactive means score below 0.9.

Experiments:
[1] = BSK_BT_PBMCCytotoxicity: PBMC Cytotoxicity Assessment in the BioMAP Diversity Plus: BT Assay (AID 2284225); settings: primary human B cells with PBMC;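 further: PBMC viability measured by Alamar Blue dye reduction fluorescence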
In short: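 Viability by Alamar Blue reduction (6 h, ex/em 546/580 nm) after 90 h culture of SEB/TSST-1-activated PBMC (20 ng/mL each) given compound 1 h before activation. DMSO served as baseline for curve fitting.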

[2] = read-out: Secreted IgG (sIgG), gene 3500; assay: BSK_BT_sIgG: BioMAP Diversity Plus: BT Assay for Secreted IgG (sIgG) Biomarker Activity (AID 2284226); settings: primary human B cells with PBMC
In short: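 Cells (B cells with peripheral blood mononuclear cells) are dosed, cultured 24 h, then supernatant IgG is measured by ELISA. DMSO serves as negative control; curves are fitted for signal increase.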

[3] = BSK_BT_Bcell_Proliferation: Viability Assessment in the BioMAP Diversity Plus: BT Assay for B cell Proliferation (AID 2284227); settings: primary human B cells with PBMC
In short: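 SRB-based protein staining (0.1% SRB after 10% TCA fixation, 560 nm) quantifies proliferation in human B cells co-cultured with PBMC, 72 h post-dosing, with signal gain scored relative to DMSO negative control.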

[4] = read-out: Interleukin 6 (IL6), IL6 (gene 3569); assay: BSK_BT_xIL6: BioMAP Diversity Plus: BT Assay for Interleukin 6 (IL6) Biomarker Activity (AID 2284228); settings: primary human B cells with PBMC
In short: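 Readout: secreted IL-6 via Luminex xMAP multiplex, 24 h post-dosing. System: primary human B cells co-cultured with PBMC. Signal change scored relative to DMSO vehicle, positive fitting direction.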

[5] = read-out: Interleukin 17A (IL17A), IL17A (gene 3605); assay: BSK_BT_xIL17A: BioMAP Diversity Plus: BT Assay for Interleukin 17A (IL17A) Biomarker Activity (AID 2284229); settings: primary human B cells with PBMC
In short: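 Luminex xMAP readout of secreted IL-17A; human B cell + PBMC co-culture; 24 h post-dose; positive-direction fit vs DMSO negative control.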

[6] = read-out: Tumor necrosis factor (Homo sapiens) (UniProt P01375); assay: BSK_BT_xTNFa: BioMAP Diversity Plus: BT Assay for Tumor necrosis factor alpha (TNF-alpha) Biomarker Activity (AID 2284230); settings: primary human B cells with PBMC
In short: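 Compounds were added to a B cell plus PBMC co-culture, and after 24 h secreted TNF-alpha was quantified with Luminex xMAP technology, with responses fitted upward from the DMSO control.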

[7] = read-out: Vascular cell adhesion molecule 1 (VCAM1), VCAM1 (gene 7412); assay: BSK_MyoF_VCAM1: BioMAP Diversity Plus: MyoF Assay for Vascular cell adhesion molecule 1 (VCAM1) Biomarker Activity (AID 2284231); settings: primary human lung fibroblasts
In short: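 MyoF system, lung fibroblasts; 24 h post-dose; VCAM-1 by ELISA; gain-of-signal fit vs DMSO baseline.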

[8] = read-out: Collagen III, COL3A1 (gene 1281); assay: BSK_MyoF_CollagenIII: BioMAP Diversity Plus: MyoF Assay for Collagen III Biomarker Activity (AID 2284239); settings: primary human lung fibroblasts
In short: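 Lung fibroblast culture; 24 h compound exposure; collagen III by ELISA; gain-of-signal fit vs DMSO baseline.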

[9] = TAMU_PeakParms_SingleDonor1434_QT: Texas A&M University (TAMU) 1.5-hr Human Induced Pluripotent Stem Cell (iPSC)-derived Cardiomyocytes Calcium (Ca+2) Flux Assay for Cardiotoxicity: QT (decay-rise ratio) (AID 2284235; active means hit-call score of the fitted dose curve at least 0.9, where 1 is the maximum)
In short: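 Decay/rise ratio of calcium-flux fluorescence scored after 90 min exposure (37C) of donor 1434 iPSC cardiomyocytes to 0.2–100 uM (0.5% DMSO). Beat-cessation and severe-notch points removed; POD is EC05, a 5% rise over DMSO.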

Measured: AC50

Tumor necrosis factor (Homo sapiens), sequence (P01375 whole entry, looked up): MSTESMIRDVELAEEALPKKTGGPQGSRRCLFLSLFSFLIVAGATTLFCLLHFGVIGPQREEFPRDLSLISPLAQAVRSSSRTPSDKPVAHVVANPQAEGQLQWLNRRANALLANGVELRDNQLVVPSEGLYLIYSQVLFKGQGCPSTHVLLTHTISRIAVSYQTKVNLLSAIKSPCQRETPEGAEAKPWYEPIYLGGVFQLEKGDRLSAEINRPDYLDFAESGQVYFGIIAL

CCC(C)c1cc([N+](=O)[O-])cc([N+](=O)[O-])c1OC(=O)OC(C)C (centres undefined)
active: [1] 20 µM | [2] 11.1 µM | [3] 26.7 µM | [4] 30.4 µM | [5] 30.7 µM | [6] 33.5 µM | [7] 8.46 µM | [8] 11.5 µM

C=C(C)[C@H]1CC=C(C)C(=O)C1
not listed: [9]
inactive: all other assays above

O=C1OC2(c3ccccc31)c1ccc(O)c(Br)c1Oc1c2ccc(O)c1Br
active: [8] 20 µM
not listed: [9]
inactive: all other assays above

CC(C=O)Cc1ccc(C(C)(C)C)cc1 (centres undefined)
not listed: [9]
inactive: all other assays above

CC=Cc1ccc(OCC)c(O)c1
active: [2] 12.9 µM
not listed: [9]
inactive: all other assays above

CC(C)NCC(O)COc1ccc(CC(N)=O)cc1 (centres undefined)
inactive: [9]

COc1cc(Cl)c(OC)cc1N
not listed: [9]
inactive: all other assays above

CS(=O)(=O)c1ccc(C2=C(c3ccccc3)C(=O)OC2)cc1
not listed: [9]
inactive: all other assays above

CCN(CC)C(=O)N(CC)CC
not listed: [9]
inactive: all other assays above

IC(I)I
not listed: [9]
inactive: all other assays above

CN(C)C(=O)Nc1ccc(Oc2ccc(Cl)cc2)cc1
active: [2] 20 µM
not listed: [9]
inactive: all other assays above

Clc1cc(Cl)c(-c2c(Cl)c(Cl)cc(Cl)c2Cl)cc1Cl
active: [7] 2.76 µM | [8] 12.4 µM
not listed: [9]
inactive: all other assays above

CN(c1nccc(=O)[nH]1)C1CCN(c2nc3ccccc3n2Cc2ccc(F)cc2)CC1
active: [2] 14.6 µM | [7] 3.1 µM
not listed: [9]
inactive: all other assays above

CC(C)(N=C=O)c1cccc(C(C)(C)N=C=O)c1
not listed: [9]
inactive: all other assays above

CCCCOC(=O)CCCCCCCC(=O)OCCCC
not listed: [9]
inactive: all other assays above

C=C(C)C(=O)OCCOCCOCCOCCOC(=O)C(=C)C
active: [2] 20 µM
not listed: [9]
inactive: all other assays above

c1ccc(CCc2ccccc2)cc1
active: [7] 31 µM | [8] 26.9 µM
not listed: [9]
inactive: all other assays above

CCCCCC(C=O)=Cc1ccccc1
active: [2] 26.9 µM | [7] 34.2 µM
not listed: [9]
inactive: all other assays above

CCCCN(CCCC)C(=O)N(CCCC)CCCC
active: [1] 32.8 µM | [2] 14.6 µM | [3] 31.4 µM | [4] 29 µM | [5] 14.5 µM | [6] 30.3 µM | [7] 10.5 µM | [8] 8.12 µM

C[C@@H]1CCN(C(=O)[C@H](CCCN=C(N)N)NS(=O)(=O)c2cccc3c2NC[C@H](C)C3)[C@@H](C(=O)O)C1
not listed: [9]
inactive: all other assays above

CC(=O)C1(C)CC2=C(CCCC2(C)C)CC1C (centres undefined)
active: [1] 31.9 µM | [2] 28.8 µM | [3] 34.7 µM | [4] 28.5 µM | [5] 26 µM | [6] 30.3 µM | [7] 12.1 µM | [8] 26 µM

O=C1OC[C@H](Cc2cccc(O)c2)[C@H]1Cc1cccc(O)c1
not listed: [9]
inactive: all other assays above
